Measured values taken from PubChem BioAssay AID1159580 (chemical genetic matrix, 2015).
Among all 5,500 compounds or so, about 2,000 (36%) were called active. Another 18% or so got no clear call; they are omitted. Rule as the data show it: active = normalized growth mostly below about 0.91 (no sharp cut-off); inconclusive = no clear call, values can overlap the other calls; inactive = mostly above about 0.92. The list shows a part of the results.

Assay: chemical genetic growth profiling, strain panel (AID 1159580);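 also: tested at 20 µM; growth read once vehicle control cultures reached saturation at 30 °C; 1 = growth at the plate median or of vehicle wells; lower values mean less growth of the strain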
Conditions: growth OD

Measured: normalized growth

CCCCC(CC)CN=C(N)NC(N)=NCCCCCCN=C(N)NC(N)=NCC(CC)CCCC (centres undefined)
active: S. cerevisiae deletion strains, locus YKL009W, strain mrt4, hits give low values 0.0745 | S. cerevisiae deletion strains, locus YKL068W, hits give low values 0.0576 | S. cerevisiae deletion strains, locus YKL085W, strain MDH1 (second series), hits give low values 0.0564 | S. cerevisiae deletion strains, locus YKL085W, strain MDH1, hits give low values 0.0564 | S. cerevisiae deletion strains, locus YKL160W, strain elf1, hits give low values 0.0635 | S. cerevisiae deletion strains, locus YKL190W, strain CNB1, hits give low values 0.05 | S. cerevisiae deletion strains, locus YKR001C, strain vps1, hits give low values 0.0639 | S. cerevisiae deletion strains, locus YKR026C, strain gcn3, hits give low values 0.0659 | S. cerevisiae deletion strains, locus YKR091W, strain srl3, hits give low values 0.0594 | S. cerevisiae deletion strains, locus YLL001W, strain dnm1, hits give low values 0.0606 | S. cerevisiae deletion strains, locus YLL026W, hits give low values 0.0577 | S. cerevisiae deletion strains, locus YLL041C, strain sdh2, hits give low values 0.0581 | S. cerevisiae deletion strains, locus YLR027C, strain aat2, hits give low values 0.0557 | S. cerevisiae deletion strains, locus YLR039C, strain RIC1, hits give low values 0.0876 | S. cerevisiae deletion strains, locus YLR058C, strain SHM2, hits give low values 0.0571 | S. cerevisiae deletion strains, locus YLR102C, strain apc9, hits give low values 0.0596 | S. cerevisiae deletion strains, locus YLR113W, strain HOG1, hits give low values 0.113 | S. cerevisiae deletion strains, locus YLR221C, strain rsa3, hits give low values 0.0636 | S. cerevisiae deletion strains, locus YLR258W, strain gsy2, hits give low values 0.0577 | S. cerevisiae deletion strains, locus YLR262C, strain YPT6 (second series), hits give low values 0.0725 | S. cerevisiae deletion strains, locus YLR262C, strain YPT6, hits give low values 0.104 | S. cerevisiae deletion strains, locus YLR268W, strain sec22, hits give low values 0.0602 | S. cerevisiae deletion strains, locus YLR320W, strain mms22, hits give low values 0.0987 | S. cerevisiae deletion strains, locus YLR330W, strain CHS5, hits give low values 0.0561 | S. cerevisiae deletion strains, locus YLR342W, strain FKS1 (second series), hits give low values 0.0721 | S. cerevisiae deletion strains, locus YLR342W, strain FKS1, hits give low values 0.0635 | S. cerevisiae deletion strains, locus YLR357W, strain rsc2, hits give low values 0.127 | S. cerevisiae deletion strains, locus YLR370C, strain arc18, hits give low values 0.0632 | S. cerevisiae deletion strains, locus YLR371W, strain rom2, hits give low values 0.0612 | S. cerevisiae deletion strains, locus YLR384C, strain iki3, hits give low values 0.0589 | S. cerevisiae deletion strains, locus YLR418C, strain cdc73, hits give low values 0.0906 | S. cerevisiae deletion strains, locus YML016C, strain PPZ1, hits give low values 0.0539 | S. cerevisiae deletion strains, locus YML032C, strain rad52, hits give low values 0.0626 | S. cerevisiae deletion strains, locus YML120C, strain ndi1, hits give low values 0.0582 | S. cerevisiae deletion strains, locus YML124C, strain tub3, hits give low values 0.058 | S. cerevisiae deletion strains, locus YMR058W, strain fet3, hits give low values 0.0606 | S. cerevisiae deletion strains, locus YMR078C, strain ctf18, hits give low values 0.0695 | S. cerevisiae deletion strains, locus YMR125W, strain sto1, hits give low values 0.0772 | S. cerevisiae deletion strains, locus YMR129W, hits give low values 0.0584 | S. cerevisiae deletion strains, locus YMR205C, strain PFK2, hits give low values 0.0839 | S. cerevisiae deletion strains, locus YMR223W, strain ubp8, hits give low values 0.0589 | S. cerevisiae deletion strains, locus YMR231W, strain pep5, hits give low values 0.0657 | S. cerevisiae deletion strains, locus YMR263W, strain SAP30, hits give low values 0.0593 | S. cerevisiae deletion strains, locus YMR307W, strain GAS1, hits give low values 0.118 | S. cerevisiae deletion strains, locus YNL067W, strain RPL9B, hits give low values 0.051 | S. cerevisiae deletion strains, locus YNL071W, strain lat1, hits give low values 0.0619 | S. cerevisiae deletion strains, locus YNL128W, strain TEP1, hits give low values 0.0666 | S. cerevisiae deletion strains, locus YNL183C, strain NPR1, hits give low values -0.00134 | S. cerevisiae deletion strains, locus YNL209W, strain ssb2, hits give low values 0.0592 | S. cerevisiae deletion strains, locus YNL233W, strain BNI4, hits give low values 0.06 | S. cerevisiae deletion strains, locus YNL248C, strain rpa49, hits give low values 0.0743 | S. cerevisiae deletion strains, locus YNL250W, strain rad50, hits give low values 0.0631 | S. cerevisiae deletion strains, locus YNL271C, strain bni1, hits give low values 0.0667 | S. cerevisiae deletion strains, locus YNL298W, strain CLA4, hits give low values 0.0608 | S. cerevisiae deletion strains, locus YNL307C, strain MCK1, hits give low values 0.0671 | S. cerevisiae deletion strains, locus YNL322C, strain KRE1 (second series), hits give low values 0.0646 | S. cerevisiae deletion strains, locus YNL322C, strain KRE1, hits give low values 0.05 | S. cerevisiae deletion strains, locus YNR049C, strain mso1, hits give low values 0.058 | S. cerevisiae deletion strains, locus YNR052C, strain pop2, hits give low values 0.0629 | S. cerevisiae deletion strains, locus YOL006C, strain TOP1, hits give low values 0.124 | S. cerevisiae deletion strains, locus YOL012C, strain htz1 0.144 | S. cerevisiae deletion strains, locus YOL147C, strain pex11, hits give low values 0.058 | S. cerevisiae deletion strains, locus YOR001W, strain rrp6, hits give low values 0.0671 | S. cerevisiae deletion strains, locus YOR061W, strain CKA2, hits give low values 0.0521 | S. cerevisiae deletion strains, locus YOR069W, strain VPS5, hits give low values 0.0535 | S. cerevisiae deletion strains, locus YOR070C, strain gyp1, hits give low values 0.0584 | S. cerevisiae deletion strains, locus YOR080W, strain dia2, hits give low values 0.0635 | S. cerevisiae deletion strains, locus YOR083W, strain WHI5, hits give low values 0.0619 | S. cerevisiae deletion strains, locus YOR106W, strain vam3, hits give low values 0.0658 | S. cerevisiae deletion strains, locus YOR136W, strain idh2, hits give low values 0.0692 | S. cerevisiae deletion strains, locus YOR144C, strain elg1, hits give low values 0.0567 | S. cerevisiae deletion strains, locus YOR184W, strain ser1, hits give low values 0.0701 | S. cerevisiae deletion strains, locus YOR231W, strain MKK1, hits give low values 0.0983 | S. cerevisiae deletion strains, locus YOR265W, strain rbl2, hits give low values 0.0559 | S. cerevisiae deletion strains, locus YOR270C, strain vph1, hits give low values 0.0983 | S. cerevisiae deletion strains, locus YOR290C, strain snf2, hits give low values 0.0664 | S. cerevisiae deletion strains, locus YOR316C, strain cot1, hits give low values 0.0588 | S. cerevisiae deletion strains, locus YPL051W, strain arl3, hits give low values 0.0606 | S. cerevisiae deletion strains, locus YPL055C, strain LGE1, hits give low values 0.0672 | S. cerevisiae deletion strains, locus YPL078C, strain atp4, hits give low values 0.0617 | S. cerevisiae deletion strains, locus YPL106C, strain sse1, hits give low values 0.0996 | S. cerevisiae deletion strains, locus YPL240C, strain hsp82, hits give low values 0.0572 | S. cerevisiae deletion strains, locus YPL256C, strain CLN2, hits give low values 0.111 | S. cerevisiae deletion strains, locus YPR119W, strain clb2, hits give low values 0.0609 | S. cerevisiae deletion strains, locus YPR141C, strain kar3, hits give low values 0.0639 | S. cerevisiae deletion strains, locus YPR163C, strain tif3, hits give low values 0.0715 | S. cerevisiae deletion strains, locus YPR167C, strain met16, hits give low values 0.0622 | S. cerevisiae deletion strains, strain wtn01, hits give low values 0.0578 | S. cerevisiae strains, strain wild type, hits give low values 0.0505
